± gives the standard deviation of the averaged measurements.
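Also: viability of the cells left after supernatant collection, read with Deep Blue dye added for 4 h, as absorbance at 570 nm minus 600 nm.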

The subject of this experiment is MDA-MB-231. The experiment is described as follows: cell viability relative to vehicle unstimulated control (fraction); higher = more viable cells. The settings on record: pre-treatment time: 18 h then 24 h IFNg/TNF.
Turning to `C=C1C[C@@]23CC[C@H]4[C@@](C)(CCC[C@@]4(C)C(=O)O[C@@H]4O[C@H](CO)[C@@H](O)[C@H](O[C@@H]5O[C@H](CO)[C@@H](O)[C@H](O)[C@H]5O)[C@H]4O[C@@H]4O[C@H](CO)[C@@H](O)[C@H](O)[C@H]4O)[C@@H]2CC[C@]1(O[C@@H]1O[C@H](CO)[C@@H](O)[C@H](O[C@@H]2O[C@H](CO)[C@@H](O)[C@H](O)[C@H]2O)[C@H]1O[C@@H]1O[C@H](CO)[C@@H](O)[C@H](O)[C@H]1O)C3` [Rebaudioside M] (compound dose: 10 uM), the cell viability is 0.939 ± 0.012.

Consider `C[C@]12C[C@@H](O)[C@@H]3C[C@@]1(O[C@@H]1O[C@H](CO)[C@@H](O)[C@H](O)[C@H]1O)[C@@]3(COC(=O)c1ccccc1)C(=O)O2` [Albiflorin] (compound dose: 10 uM), for which the cell viability stood at 0.963 ± 0.031.

`COC(=O)[C@@]1(C)CC[C@]2(C(=O)O)CC[C@]3(C)C(=CC[C@@H]4[C@@]5(C)C[C@H](O)[C@H](O)[C@@](C)(CO)[C@@H]5CC[C@]43C)[C@@H]2C1` [Phytolaccagenin] (compound dose: 10 uM): the cell viability came out at 0.924 ± 0.049.

Turning to `C=C1C[C@@]23CC[C@H]4[C@@](C)(CCC[C@@]4(C)C(=O)O[C@@H]4O[C@H](CO)[C@@H](O)[C@H](O)[C@H]4O)[C@@H]2CC[C@]1(O[C@@H]1O[C@H](CO)[C@@H](O)[C@H](O)[C@H]1O[C@@H]1O[C@H](CO)[C@@H](O)[C@H](O)[C@H]1O)C3` [Stevioside] (compound dose: 10 uM), the cell viability turned out to be 1.05 ± 0.015.

Consider `C[C@H](CC[C@@H](O)C(C)(C)O)[C@H]1CC[C@@]2(C)[C@@H]3CC=C4[C@@H](CC[C@H](O[C@@H]5O[C@H](CO)[C@@H](O)[C@H](O)[C@H]5O)C4(C)C)[C@]3(C)[C@H](O)C[C@]12C` [Mogroside I E1] (compound dose: 10 uM), for which the cell viability worked out at 0.906 ± 0.15.

For the molecule `CC1(C(=O)O)CCC2(C)CCC3(C)C(=CC(=O)C4C5(C)CCC(O)C(C)(C)C5CCC43C)C2C1` (stereo not drawn) [18β-Glycyrrhetinic acid] (compound dose: 10 uM), the cell viability stood at 1.02 ± 0.17.

In the case of `C[C@H](CC[C@@H](O[C@@H]1O[C@H](CO)[C@@H](O)[C@H](O)[C@H]1O)C(C)(C)O)[C@H]1CC[C@@]2(C)[C@@H]3CC=C4[C@@H](CC[C@H](O)C4(C)C)[C@]3(C)[C@H](O)C[C@]12C` [Mogroside I A1] (compound dose: 10 uM), the cell viability was found to be 0.881 ± 0.068.

For the molecule `CC1(C)CC[C@]2(C(=O)O)[C@H](O)C[C@]3(C)C(=CC[C@@H]4[C@@]5(C)CC[C@H](O)[C@@](C)(C=O)[C@@H]5CC[C@]43C)[C@@H]2C1` [Quillaic acid] (compound dose: 10 uM), the cell viability turned out to be 1.01 ± 0.015.

As to `C[C@@H]1C[C@@H]2O[C@@]3(O[C@@H]2C(C)(C)O)[C@H](O)[C@@]2(C)[C@@H]4CC[C@H]5C(C)(C)[C@@H](O)CC[C@@]56C[C@@]46CC[C@]2(C)[C@@H]13` [Cimigenol] (compound dose: 10 uM), the cell viability worked out at 1.03 ± 0.066.

As to `C[C@@]12C[C@@]3(O)O[C@@H](O1)[C@]1(COC(=O)c4ccccc4)[C@@H]3C[C@]12O[C@@H]1O[C@H](COC(=O)c2ccccc2)[C@@H](O)[C@H](O)[C@H]1O` [Benzoylpaeoniflorin] (compound dose: 10 uM), the cell viability came out at 0.956 ± 0.034.

For `C[C@@H]1O[C@@H](O[C@H]2[C@H](OC(=O)[C@]34CCC(C)(C)C[C@H]3C3=CC[C@@H]5[C@@]6(C)C[C@H](O)[C@H](O[C@@H]7O[C@H](CO)[C@@H](O)[C@H](O)[C@H]7O)C(CO)(CO)[C@@H]6CC[C@@]5(C)[C@]3(C)C[C@H]4O)OC[C@H](O)[C@@H]2O)[C@H](O)[C@H](O)[C@H]1O[C@@H]1OC[C@@H](O)[C@H](O)[C@H]1O` [Deapioplatycodin D] (compound dose: 10 uM), the cell viability was determined as 0.93 ± 0.031.

With `CC(=O)O[C@]12C[C@H](C)[C@H](OC(=O)/C=C/c3ccccc3)[C@@H]1/C=C(/CO)CC[C@H]1[C@@H](/C=C(\C)C2=O)C1(C)C` [Euphorbia factor L22] (compound dose: 10 uM), the cell viability was determined as 1.11 ± 0.047.

For the molecule `C[C@@H]1O[C@@H](O[C@H]2[C@H](O[C@H]3CC[C@]4(C)[C@H]5CC=C6[C@@H]7CC(C)(C)CC[C@]7(C(=O)O)CC[C@@]6(C)[C@]5(C)CC[C@H]4C3(C)C)OC[C@H](O[C@@H]3O[C@H](CO)[C@@H](O)[C@H](O)[C@H]3O)[C@@H]2O)[C@H](O)[C@H](O)[C@H]1O` [Hederacolchiside A1] (compound dose: 10 uM), the cell viability came to 0.221 ± 0.013.

In the case of `Cc1cc(O)cc(O[C@@H]2O[C@H](CO)[C@@H](O)[C@H](O)[C@H]2O)c1` [Orcinol glucoside] (compound dose: 10 uM), the cell viability is 1.05 ± 0.027.

In the case of `CO[C@@H]1C=C2[C@@H]3CC(C)(C)CC[C@]3(CO)[C@H](O)C[C@@]2(C)[C@]2(C)CC[C@H]3[C@](C)(CO)[C@@H](O[C@@H]4O[C@H](C)[C@H](O)[C@H](O[C@@H]5O[C@H](CO)[C@@H](O)[C@H](O)[C@H]5O)[C@H]4O)CC[C@]3(C)[C@@H]12` [Saikosaponin B4] (compound dose: 10 uM), the cell viability came out at 1.12 ± 0.026.

Consider `C[C@@H]1O[C@@H](O[C@H]2[C@H](O[C@H]3CC[C@@]4(C)[C@@H](CC[C@]5(C)[C@@H]4CC=C4[C@@H]6CC(C)(C)CC[C@]6(C(=O)O[C@@H]6O[C@H](CO[C@@H]7O[C@H](CO)[C@@H](O[C@@H]8O[C@@H](C)[C@H](O)[C@@H](O)[C@H]8O)[C@H](O)[C@H]7O)[C@@H](O)[C@H](O)[C@H]6O)CC[C@]45C)[C@]3(C)CO)OC[C@H](O)[C@@H]2O)[C@H](O)[C@H](O)[C@H]1O` [Hederacoside C] (compound dose: 10 uM), for which the cell viability amounted to 1.05 ± 0.024.

Take `CC1(C)C2CC=C(C=O)C1C2` (single isomer, unassigned; (-)) [(-)-Myrtenal] (compound dose: 10 uM): the cell viability was 0.988 ± 0.056.

Take `C=C1C(=O)O[C@@H]2[C@H]3C(C)=CC[C@@]34O[C@@]4(C)CC[C@@H]12` [Arglabin] (compound dose: 10 uM): the cell viability turned out to be 1.01 ± 0.041.

For the molecule `Cc1ccc(C(C)C)cc1O` [Carvacrol] (compound dose: 10 uM), the cell viability amounted to 1.06 ± 0.036.

Consider `CC1CCC2(O)C(C)(C)C3CCC2(C)C1C3` (stereo not drawn) [Patchouli alcohol] (compound dose: 10 uM), for which the cell viability is 0.994 ± 0.013.

For the molecule `C[C@@H]1O[C@@H](O[C@H]2[C@H](O[C@H]3CC[C@@]4(C)[C@@H](CC[C@]5(C)[C@@H]4CC=C4[C@@H]6CC(C)(C)CC[C@]6(C(=O)O)CC[C@]45C)[C@]3(C)CO)OC[C@H](O[C@@H]3O[C@H](CO)[C@@H](O)[C@H](O)[C@H]3O)[C@@H]2O)[C@H](O)[C@H](O)[C@H]1O` [Pulsatilla saponin D] (compound dose: 10 uM), the cell viability is 0.145 ± 0.0044.

Take `OC[C@H]1O[C@@H](O[C@@H]2OC=C[C@H]3[C@H](O)[C@@H]4O[C@]4(CO)[C@@H]23)[C@H](O)[C@@H](O)[C@@H]1O` [Catalpol] (compound dose: 10 uM): the cell viability is 0.896 ± 0.28.

In the case of `C/C=C1\C(=O)C[C@H]2[C@@H]3CCC4=CC(=O)CC[C@]4(C)[C@H]3CC[C@]12C` [Guggulsterone] (compound dose: 10 uM), the cell viability came out at 0.9378 ± 0.0046.

For `C=C1C(=O)O[C@@H]2C[C@@]3(C)CCC[C@H](C)C3=C[C@H]12` [Alantolactone] (compound dose: 10 uM), the cell viability is 0.909 ± 0.023.

For the molecule `C=C1C(=O)O[C@@H]2/C=C(\C)CC/C=C(\C)CC[C@@H]12` [Costunolide] (compound dose: 10 uM), the cell viability was determined as 1.03 ± 0.059.

With `COc1ccc(C[C@H]2COC(=O)[C@]2(O)Cc2ccc(O[C@@H]3O[C@H](CO)[C@@H](O)[C@H](O)[C@H]3O)c(OC)c2)cc1OC` [Tracheloside] (compound dose: 10 uM), the cell viability amounted to 0.8831 ± 0.0055.

In the case of `CN1CCC[C@H]1c1cccnc1` [(-)-nicotine] (compound dose: 10 uM), the cell viability stood at 0.978 ± 0.08.

As to `O=c1c(O)c(-c2ccc(O)cc2)oc2cc(O)cc(O)c12` [Kaempferol] (compound dose: 10 uM), the cell viability came out at 0.969 ± 0.079.

On to `CC(/C=C/C=C(\C)C(=O)O[C@@H]1O[C@H](CO)[C@@H](O)[C@H](O)[C@H]1O)=C\C=C\C=C(C)\C=C\C=C(/C)C(=O)O[C@@H]1O[C@H](CO[C@@H]2O[C@H](CO)[C@@H](O)[C@H](O)[C@H]2O)[C@@H](O)[C@H](O)[C@H]1O` [Crocin II] (compound dose: 10 uM), for which the cell viability was 0.987 ± 0.09.

`COc1cc2c(=O)c3c(O)c([C@@H]4O[C@H](CO[C@@H]5OC[C@](O)(CO)[C@H]5O)[C@@H](O)[C@H](O)[C@H]4O)c(O)cc3oc2cc1O` [Polygalaxanthone III] (compound dose: 10 uM): the cell viability was 1 ± 0.048.

For `CC(C)=CCC[C@](C)(O)[C@@H]1CC=C(C)CC1` [alpha-Bisabolol] (compound dose: 10 uM), the cell viability amounted to 0.9925 ± 0.0046.

As to `CC1=CC[C@@](O)(C(C)C)CC1` [Terpinen-4-ol] (compound dose: 10 uM), the cell viability was 1.12 ± 0.0039.

For `C/C1=C\[C@@H]2[C@H](CC/C(C)=C/CC(=O)/C(C)=C/CC1)C2(C)C` [5-ketocasbene/9-ketocasbene] (compound dose: 10 uM), the cell viability was 1.155 ± 0.0076.

With `CC12CCC(C1)C(C)(C)C2=O` (single isomer, unassigned; (-)) [(-)-Fenchone] (compound dose: 10 uM), the cell viability turned out to be 1.121 ± 0.0077.

On to `O=c1ccn2c(n1)O[C@H]1[C@H](O)[C@@H](CO)O[C@H]12` [2,2'-Anhydrouridine] (compound dose: 10 uM), for which the cell viability stood at 0.906 ± 0.036.

On to `COc1ccc(-c2coc3cc(O)ccc3c2=O)cc1` [Formononetin] (compound dose: 10 uM), for which the cell viability is 0.988 ± 0.032.

Consider `C=C(C)[C@@H]1CC[C@]2(C(=O)O[C@@H]3O[C@H](CO[C@@H]4O[C@H](CO)[C@@H](O[C@@H]5O[C@@H](C)[C@H](O)[C@@H](O)[C@H]5O)[C@H](O)[C@H]4O)[C@@H](O)[C@H](O)[C@H]3O)CC[C@]3(C)[C@H](CC[C@@H]4[C@@]5(C)CC[C@H](O[C@@H]6OC[C@H](O)[C@H](O)[C@H]6O[C@@H]6O[C@@H](C)[C@H](O)[C@@H](O)[C@H]6O)[C@@](C)(CO)[C@@H]5CC[C@]43C)[C@@H]12` [Pulchinenoside C] (compound dose: 10 uM), for which the cell viability was 0.9971 ± 0.0034.

`CC1=C[C@H]2[C@@H](CC1)[C@H](C)CC[C@H]2[C@@H](C)C(=O)O` [Dihydroartemisinic acid] (compound dose: 10 uM): the cell viability was found to be 1.107 ± 0.0025.

For the origin of these results see the supplement of paper PMC13094657.
